Bioassay records (PubChem)
Rows were chosen to be rich in hits. Some 21% of all compounds tested hit in one or more screens of this group.
Pf growth 96h: inhibits malaria parasite growth, 96 h; P. falciparum luciferase reporter growth, 96 h; Potency, µM (series often up to 28.7 µM), without a hit: top-dose activity change, negative = inhibition, actives largely listed as inhibitors; actives 6.9% (n = 320,000); AID 504834; also: potency is read from the fitted curve at half-maximal effect; % is scaled to controls: 0 for no effect and ±100 for the full control effect
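Two parasite generations (96 h, 37 C, 5% CO2) of compound exposure in infected erythrocytes (0.05% parasitemia, 2% hematocrit). Luciferase-reporter P. falciparum; decreased luminescence indicates inhibited growth, aimed at apicoplast-acting delayed death.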
CHX counter: affects cycloheximide protein synthesis inhibition readout, counter-screen. cell reporter, cycloheximide protein synthesis inhibition counterscreen. max response, %. actives 12% (n = 300,000). AID 2314; in the data active = max response mostly above about 13%, no sharp cut-off; inactive = mostly below about 14%; also: read at 38.3 µM for the half of the compounds with a filed dose; 0% is about no effect
Pf growth 48h: inhibits P. falciparum growth in the first generation, 48 h; actives 5.9% (n = 310,000); AID 504832; P. falciparum luciferase growth in erythrocytes, 48 h; Potency, µM (highest dose often 28.7 µM), for inactives: top-dose activity change, negative = inhibition, actives largely listed as inhibitors; also: potency is read from the fitted curve at half-maximal effect; % is scaled to controls: 0 for no effect and ±100 for the full control effect
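Read-out is firefly luciferase luminescence from an integrated reporter in P. falciparum, so falling signal marks reduced parasite growth. Infected erythrocytes were at 2% hematocrit and 0.1% parasitemia (final) in Albumax-supplemented RPMI 1640.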
Shiga inhibitor: inhibitors of Shiga toxin in Vero cells; Vero cells, Shiga toxin protein synthesis inhibition reporter; inhibition, % at 38.7 µM; actives 9.2% (n = 290,000); AID 2315; in the data active = inhibition mostly above about 28%, no sharp cut-off; inactive = mostly below about 43%; also: 0% is about no effect
Numbers without * were called inactive; [ ] = another dose, or the depositor's remark. Unless noted, calls follow the shape of the dose curve; as a rule, active = well fitted inhibition curve with a large enough effect; inconclusive = small, poorly fitted or top-dose-only effect, or another doubt; inactive = no such curve, though single readings can be large or run the other way.

`O=C(O)C1=C[C@@H](c2ccc3c(c2)OCO3)C[C@@H](OCc2ccc(CO)cc2)O1` gave Pf growth 96h 68.8%, CHX counter 1.8, Pf growth 48h 34.0% and Shiga inhibitor -6.7.
Screening CC1(C(=O)O)CCC(C(=O)Nc2ccc(F)cc2)C1(C)C (configuration not stated) returned Pf growth 96h -9.1%, CHX counter -0.7, Pf growth 48h -3.3% and Shiga inhibitor -1.6.
For Cn1cc(C(=O)N2CCN(C(=O)c3ccco3)CC2)c2c3ccccc3n(C)c2c1=O the results were Pf growth 96h 0.0%, CHX counter -1.3, Pf growth 48h 5.9% and Shiga inhibitor -27.1.
COc1cc(OC)c2c(=O)cc(-c3cccnc3)oc2c1 was read as Pf growth 96h 1.7%, CHX counter 10.8, Pf growth 48h 61.9% and Shiga inhibitor 22.9.
For COc1ccc(C2c3ccc4ccccc4c3Oc3ncn(CCN4CCOCC4)c(=N)c32)cc1 (configuration not stated) the results were Pf growth 96h 6.57µM*, CHX counter -7.7, Pf growth 48h 11.7µM* and Shiga inhibitor -20.2.
For O=C(Cn1nnc(-c2ccc(Cl)cc2)n1)NC1CC2CCC1C2 (configuration not stated) the results were CHX counter -5.8, Pf growth 48h 0.0% and Shiga inhibitor -2.3.
For O=C(Nc1cccc(-c2csc(Nc3cccc(C(F)(F)F)c3)n2)c1)c1ccccc1 the results were Pf growth 96h inconclusive, CHX counter -1.3, Pf growth 48h 11.7µM* and Shiga inhibitor 8.4.
Screening O=C(CSc1nnc(-c2cccnc2)o1)c1cc2ccccc2oc1=O returned Pf growth 96h 1.0%, CHX counter 4.4, Pf growth 48h 7.38µM* and Shiga inhibitor 23.9.
For CCc1nc(SCC(=O)c2ccc(C)c(C)c2)n[nH]1 the results were Pf growth 96h 1.9%, CHX counter 12.4, Pf growth 48h 14.7% and Shiga inhibitor 70.5*.
S=C(NN=C(C1CC1)C1CC1)Nc1ccccc1 was read as Pf growth 96h 53.7%, CHX counter 33.5*, Pf growth 48h 135.5% and Shiga inhibitor 43.0*.
Screening COc1ccc(-c2cc(C(F)F)nc(-n3nc(C)cc3C)n2)cc1 returned Pf growth 96h inconclusive, CHX counter -1.9, Pf growth 48h 8.28µM* and Shiga inhibitor -20.6.
Screening Cc1cc(C)c(C(=O)COC(=O)c2cccc(S(=O)(=O)NCc3ccccc3)c2)cc1C returned Pf growth 96h -0.6%, CHX counter 22.5*, Pf growth 48h 0.7% and Shiga inhibitor 11.0.
`CC(=O)N1CCc2cc(S(=O)(=O)N3CCc4ccccc43)ccc21` gave Pf growth 96h inconclusive, CHX counter -1.9, Pf growth 48h -1.4% and Shiga inhibitor -1.9.
Screening Cn1nccc1C(=O)N1CCCC(C(=O)c2ccc(C(F)(F)F)cc2)C1 (configuration not stated) returned Pf growth 96h 14.7µM*, CHX counter 7.2, Pf growth 48h 28.3% and Shiga inhibitor 15.1.
CCCn1c(C)cc(C(=O)COC(=O)c2ccc(Cl)c(S(=O)(=O)N3CCCC3)c2)c1C was read as Pf growth 96h inconclusive, CHX counter 31.5*, Pf growth 48h -17.4% and Shiga inhibitor 142.2*.
Screening CC(C(=O)c1ccc(Br)cc1)[n+]1cccc2ccccc21 (configuration not stated) returned Pf growth 96h 0.0%, CHX counter -4.4 and Pf growth 48h inconclusive.
Screening CCOC(=O)C1CCN(C(=O)/C=C/c2ccccc2OC)CC1 returned Pf growth 96h -14.0%, CHX counter 5.8 and Shiga inhibitor 3.4.
For COc1ccc(OC)c(NC(=O)N2CCc3ccccc3C2)c1 the results were Pf growth 96h -28.0%, CHX counter 15.7, Pf growth 48h 3.2% and Shiga inhibitor 10.3.
For CCN(C(=O)c1cn(C)c(=O)c2cc(OC)c(OC)cc12)c1cc(C)ccc1C the results were Pf growth 96h 71.5%, CHX counter -3.0, Pf growth 48h 9.28µM* and Shiga inhibitor -10.7.
Screening CC(=C(CCOP(=O)(O)O)SC(=O)c1ccccc1)N(C=O)Cc1cnc(C)nc1N returned Pf growth 96h -1.1%[12.8 µM] and Pf growth 48h 3.2%[12.8 µM].
For CN(C)CCOC(=O)CCCCCCCCC(=O)OCCN(C)C the results were Pf growth 96h 130.3%, CHX counter -2.7, Pf growth 48h 162.8% and Shiga inhibitor -6.9.
O=C(Nc1ccc2oc(-c3ccccc3Cl)nc2c1)c1ncn[nH]1 was read as CHX counter 42.8*, Pf growth 48h 102.0% and Shiga inhibitor 112.6*.
